Screens from PubChem.
CYP2C19 inh: blockers of cytochrome P450 2C19 activity – biochemical, luminescence, ADME assay, primary screen. P33261. CYP2C19 Supersomes, luciferin-H EGE luminescence, 30 min. inhibition, % at 5 µM. 21% of 96,000 active. AID 778, 2007;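 active = CYP2C19 inhibition above a set limit at 5 µM in the primary screen, cut at about 50% in these data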;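 also: plate controls were negative control wells for no effect and 2.5 mM tranylcypromine positive control for full effect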
CYP2C9 inhib: blockers of cytochrome P450 2C9 activity – biochemical, luminescence, ADME assay, primary screen; inhibition, % at 5 µM; 20% of 96,000 active; CYP2C9 Supersomes, luciferin-H conversion;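 active = blocking of liver enzyme CYP2C9 beyond about 50% at 5 µM, limit read from the data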
Target sequence (P11712 whole entry, looked up): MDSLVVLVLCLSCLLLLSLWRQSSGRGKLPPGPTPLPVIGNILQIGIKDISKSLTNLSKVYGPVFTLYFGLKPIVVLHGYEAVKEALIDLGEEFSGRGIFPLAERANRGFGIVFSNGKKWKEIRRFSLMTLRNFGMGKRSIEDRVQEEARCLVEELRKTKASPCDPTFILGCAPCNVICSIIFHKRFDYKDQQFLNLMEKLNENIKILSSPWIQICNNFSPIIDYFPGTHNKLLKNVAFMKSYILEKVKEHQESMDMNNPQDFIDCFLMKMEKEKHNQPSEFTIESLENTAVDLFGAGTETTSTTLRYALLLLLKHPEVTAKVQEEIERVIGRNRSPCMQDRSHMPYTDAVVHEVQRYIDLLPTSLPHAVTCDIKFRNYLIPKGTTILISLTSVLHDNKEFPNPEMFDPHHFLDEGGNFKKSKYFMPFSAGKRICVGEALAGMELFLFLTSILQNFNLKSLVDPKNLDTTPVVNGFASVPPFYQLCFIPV
CYP2C19 act: human CYP2C19 activators, primary screen, biochemical, luminescence. 96,000 tested, under 10 active. recombinant CYP2C19, luciferin-H EGE luminescence; hits give high values; 0 = fully inhibited enzyme, 1 = untreated enzyme. AID 1025, 2008. activation factor at 5 µM;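 active = activation factor of at least 2 at 5 µM in the primary screen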;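 also: 0 = wells with 2.5 mM tranylcypromine and 1 = vehicle-only wells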
PostGolgi ctrl: growth inhibition of yeast control strain, primary screen, counter-screen for post-Golgi transport modulator project; 5% of 98,000 active; inhibition, % at 10 µM; efflux-deficient yeast background strain, growth absorbance A615, 16 h; AID 738, 2007
CYP2C9 activ: human CYP2C9 activators, primary screen, biochemical, luminescence. activation factor at 5 µM. 1.4% of 96,000 active. recombinant CYP2C9, luciferin-H conversion; hits give high values; factor 1 = untreated enzyme, 0 = blocked. Cytochrome P450 2C9 (Homo sapiens), P11712;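 active = activation factor of 2 or more for CYP2C9 at a 5 µM dose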;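 also: 0 = sulfaphenazole-blocked wells and 1 = vehicle-only wells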
PostGolgi yeast: phenotypic screen on post-Golgi transport, primary screen | AID 739, 2007 | inhibition, % at 10 µM | post-Golgi transport phenotypic cell assay | 0.9% of 98,000 active;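 also: yeast cells grown in 1536-well plates; yeast grown about 18 h at 30C before absorbance read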
* = called active by the depositor; x = no result given. Only some compounds are listed: those with a hit (about 32% of all), similar ones and a draw of the others. Rule as the data show it, unless noted: active = inhibition above about 30%; inactive = the rest.

SMILES | CYP2C19 inh | CYP2C9 inhib | CYP2C19 act | PostGolgi ctrl | CYP2C9 activ | PostGolgi yeast
O=C(NCC(c1cccs1)N1CCOCC1)c1ccc(Br)o1 (stereo not drawn) | 24 | 26 | 0.8 | 5 | 0.7 | 16
O=c1[nH]c2ccccc2c(=O)n1Cc1ccccc1 | 37 | -4 | 0.6 | 4 | 1 | 21
CC(C)C(=O)Nc1ccc(-c2csc(-c3ccccc3)n2)cc1 | -4 | -21 | 1 | 8 | 1.2 | 1
CCOC(=O)c1cc2occc2n1CC(=O)N1CCCc2ccccc21 | 96* | 87* | 0 | 14 | 0.1 | 0
COc1cc(-c2nc(-c3cccc(C(F)(F)F)c3)no2)cc(OC)c1OC | 9 | -6 | 0.9 | 1 | 1.1 | 0
c1ccc(CSc2nnc(-c3sccc3-n3cccc3)o2)cc1 | 38 | -9 | 0.6 | 1 | 1.1 | -1
O=C(c1cccc(F)c1)N1CCN(C(=O)c2cc(-c3ccc(Cl)cc3Cl)on2)CC1 | 80* | 39 | 0.2 | 22 | 0.6 | 10
CCOc1ccccc1OCCCOc1ccc([N+](=O)[O-])cc1Cl | x | x | x | 38* | x | 6
CCOc1ccc(C2N(c3ccc(Cl)cc3)C(=O)C3CCCN32)cc1OC (stereo not drawn) | 65* | 48 | 0.3 | -3 | 0.5 | -10
N=c1c[n+](-c2ccc(Cl)cc2)[n-]o1 | 3 | -7 | 1 | -5 | 1.1 | 4
CCOC(=O)c1ccc(S(=O)(=O)Nc2ccc3cn[nH]c3c2)cc1 | 16 | 94* | 0.8 | -6 | 0.1 | -5
Cc1ccc(S(=O)(=O)Nc2ccc3oc(=O)sc3c2)c(C)c1 | 67* | 64* | 0.3 | 20 | 0.4 | 11
O=C(/C(=C/O)N=Nc1ccccc1)c1ccncc1 | 96* | 68* | 0 | 14 | 0.3 | -5
CCc1nnc(NC(=O)CSc2nnc(C3CCCCC3)n2-c2ccccc2)s1 | 26 | 20 | 0.7 | 12 | 0.8 | 1
O=C(NCc1ccccc1)c1cccc(NC(=O)c2ccco2)c1 | 56* | 85* | 0.4 | 3 | 0.1 | 6
O=S(=O)(NCCOc1ccc(F)cc1)c1ccc2c(c1)OCCO2 | 91* | -144 | 0.1 | 12 | 2.4* | 2
Cc1occc1-c1nnc(SCC(=O)N(C)C)o1 | 8 | 9 | 0.9 | -5 | 0.9 | -1
CCNC(=O)O/N=C(\C)c1sc(-c2ccc(Cl)cc2)nc1C | 41 | 24 | 0.6 | 26 | 0.8 | -4
COc1ccc(S(=O)(=O)Nc2ccccc2C(=O)NCc2ccco2)cc1Br | 34 | 51* | 0.7 | 1 | 0.5 | 1
Fc1ccc(-c2nn3c(C4COc5ccccc5O4)nnc3s2)cc1 (stereo not drawn) | 7 | 49 | 0.9 | 21 | 0.5 | 0
CC1CN(C)C(c2ccccc2)C(C)C12NC(=O)NC2=O (stereo not drawn) | 7 | -1 | 0.9 | 7 | 1 | 5
CCCn1c(SCC(=O)NCc2ccco2)nnc1C(C)C | -16 | -16 | 1.2 | 9 | 1.2 | -1
NC(=O)CNC(=O)C1CCCc2c1[nH]c1ccc(Cl)cc21 (stereo not drawn) | 10 | 50* | 0.9 | 2 | 0.5 | -1
COc1cccc(N2CCN(CC(=O)Nc3nnc(-c4ccccc4)s3)CC2)c1 | 50* | 78* | 0.5 | 11 | 0.2 | -3
Clc1ccc(CNC2CCCC2)cc1 | 78* | 19 | 0.2 | 2 | 0.8 | 0
SMILES | CYP2C19 inh | CYP2C9 inhib | CYP2C19 act | PostGolgi ctrl | CYP2C9 activ | PostGolgi yeast
Cn1c(NCc2cccs2)nc2ccccc21 | 52* | 3 | 0.5 | -3 | 1 | 0
N#Cc1ccc2ccn(CC(=O)NC3CCCCCC3)c2c1 | 58* | 27 | 0.4 | 7 | 0.7 | -1
O=C(Nc1c(F)cc(F)cc1Br)c1cc(-c2ccc(O)cc2)on1 | 87* | -58 | 0.1 | 28 | 1.6 | 11
C/C=C(\C)c1nnc(NC(=O)c2ccco2)s1 | 3 | 12 | 1 | 8 | 0.9 | 0
CC(C)c1c(C#N)c(N)nc(SCC(=O)c2cc3ccccc3oc2=O)c1C#N | 7 | 92* | 0.9 | 2 | 0.1 | -3
CCOc1ccc(C2C(C#N)=C(N)SC(N)=C2C#N)c(OCC)c1 | 20 | 37 | 0.8 | 8 | 0.6 | 14
COc1ccc(C(=O)N2CCN(c3ccc(C)cc3C)CC2)cc1OC | 8 | 23 | 0.9 | 26 | 0.8 | -6
O=C(CNC(=O)c1ccccc1)NC1(C(=O)NC2CCCC2)CCCCC1 | 9 | 4 | 0.9 | 8 | 1 | 1
COc1ccc(S(=O)(=O)N2CCSC2c2ccccc2)cc1 (stereo not drawn) | 99* | -62 | 0 | 26 | 1.6 | 10
COc1ccc(-c2nnn(CC(=O)NC3CCCc4ccccc43)n2)cc1OC (stereo not drawn) | 64* | 1 | 0.4 | x | 1 | x
CCOc1cc(C)c(-c2onc(C(F)(F)F)c2-c2csc(C)n2)c(O)c1 | 76* | 21 | 0.2 | 26 | 0.8 | 8
CCOc1ccc(C(=O)N2CCN(Cc3ccccc3)CC2)cc1 | 12 | 4 | 0.9 | 4 | 1 | -3
CCOc1ccc(S(=O)(=O)N2CCN(c3ccc(C)cc3C)CC2)cc1 | 54* | 80* | 0.5 | 21 | 0.2 | -13
COC(=O)C1C(=O)C2=C(CC1C)NC(C)=C(C(=O)OCCOc1ccccc1)C2c1ccc(C)o1 (stereo not drawn) | x | x | x | 17 | x | 7
CC(Cc1cccs1)NC(=O)Nc1cccc(Cl)c1 (stereo not drawn) | 66* | 47 | 0.3 | 17 | 0.5 | -4
Cc1oc2ccc(O)c(CN3CCOCC3)c2c1C(=O)c1ccc(Cl)cc1 | 59* | 52* | 0.4 | 24 | 0.5 | -5
COc1ccc(-c2nnn(CC(=O)OC3CCCCC3)n2)cc1OC | 43 | -5 | 0.6 | 19 | 1.1 | -8
